The campaign covered roughly 16,000 compounds. About 5,800 (36%) were called active. Roughly 23% stayed inconclusive and do not appear here. The list shows a part of the results. Unmarked numbers belong to inactive results. Calls come from the whole dose curve; as a rule, active = well fitted curve in the direction sought with a large enough effect; inconclusive = small, poorly fitted or top-dose-only effect, or effect the other way; inactive = no such curve, though single readings can be large or run the other way.
Each molecule was assayed against Cytochrome P450 2C19 (Homo sapiens) (UniProt P33261) (assay: Cytochrome panel assay with activity outcomes). Conditions: recombinant CYP, pro-luciferin dealkylation, luminescence, p450-cyp2c19; series mostly up to 57.1 µM; activity, negative = inhibition: at the top concentration.
Chain of Cytochrome P450 2C19 (Homo sapiens) (P33261 whole entry, looked up): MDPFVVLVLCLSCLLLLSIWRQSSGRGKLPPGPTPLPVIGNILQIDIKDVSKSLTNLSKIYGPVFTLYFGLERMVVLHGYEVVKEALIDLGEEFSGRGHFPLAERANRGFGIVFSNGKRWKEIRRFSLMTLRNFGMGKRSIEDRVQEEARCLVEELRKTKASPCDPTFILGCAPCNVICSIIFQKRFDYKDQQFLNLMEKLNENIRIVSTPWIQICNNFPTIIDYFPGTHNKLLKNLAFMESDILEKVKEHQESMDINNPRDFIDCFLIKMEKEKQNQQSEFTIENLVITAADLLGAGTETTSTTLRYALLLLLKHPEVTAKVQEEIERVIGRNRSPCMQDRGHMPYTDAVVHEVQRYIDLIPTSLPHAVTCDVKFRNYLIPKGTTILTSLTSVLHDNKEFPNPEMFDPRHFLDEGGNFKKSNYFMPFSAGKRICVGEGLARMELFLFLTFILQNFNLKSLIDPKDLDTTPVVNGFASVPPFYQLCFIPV
In the case of `COC(=O)Nc1ccc2[nH]cc(CCNC(C)=O)c2c1`, the AC50 is reported as “inactive”. With `CCNc1ncc2nc(-c3ccc(F)cc3)c(=O)n(-c3ccc(OC)cc3)c2n1` the “activity, negative = inhibition” value was -14.2%. With `COc1ccccc1CN1CCCC2(CCN(C(=O)c3ccco3)CC2)C1` the “activity, negative = inhibition” value was 8.58%. With `N[C@@](CCc1ccccc1)(C(=O)O)c1ccccc1` the activity, negative = inhibition was -19.5% [at 11.4 µM]. For `COCCn1c(=O)c(C)nc2cnc(N3CCNCC3)nc21`, the “activity, negative = inhibition” value was -13.7%. With `COc1ccc(-n2c(=O)c(-c3cccs3)nc3cnc(Nc4cccc(OC)c4)nc32)cc1` the “activity, negative = inhibition” value was -16.8%. For `COc1cccc(-c2csc(N3CCN(CC(=O)NNC(=O)c4ccc(Cl)cc4)CC3)n2)c1`, the AC50 was 1.26 µM (active). With `CS(=O)(=O)N1CCC[C@@]2(CCN(c3ccncc3)C2)C1` the “activity, negative = inhibition” value was -44.5%. For `Oc1ccc(/C=N/NC(=S)NCc2ccco2)cc1`, the AC50 was 10 µM (active). In the case of `O=C(CCN1CCN(c2ccccc2F)CC1)Nc1ccccc1F`, the AC50 is reported as 4.47 µM (active). Work on `CCC(C)(C)c1ccc(Oc2cccc(C(=O)O)c2)cc1` yielded an activity, negative = inhibition of -38.4% [at 11.4 µM]. In the case of `CCOC(=O)c1sc(NC(=O)CSc2n[nH]c(-c3ccc(Cl)cc3Cl)n2)c(C#N)c1C`, the AC50 is reported as 2.24 µM (active). In the case of `Cc1nn(Cc2ccc([N+](=O)[O-])cc2)c(=O)n1-c1cccc(F)c1`, the AC50 is reported as 11.2 µM (active). For `CCOc1ccc(NC(=O)CCNS(=O)(=O)c2ccc3c(c2)c(=O)n(C)c(=O)n3C)cc1`, the “activity, negative = inhibition” value was -24.2%. For `Cc1sc(NC(=O)C(C)C)c(C(=O)Nc2ccccc2)c1C`, the AC50 was 3.55 µM (active). With `C1CCC(N=C(NC23CC4CC(CC(C4)C2)C3)N2CCOCC2)CC1` the “activity, negative = inhibition” value was 28.2%. In the case of `CC(C)Oc1ccc2c(=O)c3cc(C(=O)O)ccc3oc2c1`, the “activity, negative = inhibition” value is reported as -30.5%. For `CCOC(=O)N/N=C1/C[C@@H](O)[C@@H](O)[C@@H]2[C@@H]3C(=O)N(c4cccc(Oc5ccccc5)c4)C(=O)[C@H]3CC[C@@H]12`, the activity, negative = inhibition was -10.2% [at 11.4 µM]. In the case of `O=C(CCc1nc(-c2ccccc2)c(-c2ccccc2)o1)OCc1ccc(Cl)cc1`, the AC50 is reported as 6.31 µM (active). With `CN(C)c1ncc2ncc(=O)n(C3CC3)c2n1` the “activity, negative = inhibition” value was -21.5%. `Cn1c(=O)c2[nH]c(CCS)nc2n(C)c1=O` was tested, and the activity, negative = inhibition was -13.4% [at 11.4 µM]. `COc1ccc2c(=O)cc(-c3ccncc3)oc2c1OC` was tested, and the AC50 was 1.58 µM (active). With `O=C(Cc1ccccc1[N+](=O)[O-])NCc1ccccc1Cl` the AC50 was 31.6 µM (active). In the case of `COc1ccc(OC)c(NC(=O)CC(Cc2ccccc2OC)C(=O)O)c1` (stereo not given), the “activity, negative = inhibition” value is reported as -24.6%. With `COc1ccc(/C=C/C(=O)Nc2nc(C)cc(C)n2)cc1OC` the “activity, negative = inhibition” value was -10.2%. `O=S1(=O)C=C(SCc2cccc(Cl)c2)Nc2ccccc21` was tested, and the AC50 was 0.891 µM (active). For `COc1ccc(NC(=O)N2CC3(CCN(C(=O)c4ccc(OC)cc4)CC3)C2)cc1`, the “activity, negative = inhibition” value was 5.03%. `COc1cccc(-c2nccc(NCc3ccccc3OC)n2)c1` was tested, and the AC50 was 5.01 µM (active). With `CCN=C(N)CSS(=O)(=O)O` the activity, negative = inhibition was -0.003% [at 11.4 µM]. With `Cc1sc(NC(=O)c2ccco2)c(C(c2ccncc2)N2CCOCC2)c1C` (stereo not given) the AC50 was 10 µM (active). For `O=C(N/N=C/c1c(Nc2cccc(C(F)(F)F)c2)nc2ccccn2c1=O)c1ccccc1`, the AC50 was 7.08 µM (active). `Cc1ccc(S(=O)(=O)N(CC(=O)N2CCN(c3ccc(F)cc3)CC2)C2CCCCC2)cc1` was tested, and the AC50 was 2.82 µM (active). In the case of `Cc1ccc(S(=O)(=O)O[C@@H]2[C@H]([C@@H]3COC(C)(C)O3)O[C@H]3OC(C)(C)O[C@@H]32)cc1`, the “activity, negative = inhibition” value is reported as 45.2% [at 11.4 µM]. `COc1ccc(CC(=O)NCc2ccccn2)cc1OC` was tested, and the AC50 was 28.2 µM (active). With `COc1cccc(C2=CC(c3ccccc3)n3nnnc3N2)c1` (stereo not given) the AC50 was 0.158 µM (active). `CCN1C(=O)[C@@H]2[C@H]3C(=CC[C@@H]2C1=O)C1(OCCCO1)[C@H]1O[C@@H]1[C@H]3O` was tested, and the AC50 was 1.58 µM (active). For `COc1cc(/C=N\Nc2ccc([N+](=O)[O-])cc2)ccc1OCC(=O)Nc1ccc(C)c(C)c1`, the AC50 was 3.98 µM (active). `Cc1ccc(C)c(S(=O)(=O)NC(C)C(=O)Nc2ccc(-c3nc4ccccc4s3)cc2)c1` (stereo not given) was tested, and the “activity, negative = inhibition” value was -21.3%. In the case of `CCOc1ccc(-n2c(SCC(=O)Nc3ccc4c(c3)OCCO4)nc3c(c2=O)SCC3)cc1`, the AC50 is reported as 2.82 µM (active). For `CCCn1c(/C=C/c2ccccc2)nc2ccccc21`, the AC50 was 7.94 µM (active). `Cc1cc2ccccn2c1C(=O)c1ccc(Cl)cc1` was tested, and the AC50 was 1.26 µM (active). For `Cc1ccccc1C(C(=O)NCc1ccccc1)N(Cc1ccco1)C(=O)c1ccccn1` (stereo not given), the AC50 was 3.55 µM (active). `O=C(NCc1ccccc1Cl)C1CCN(S(=O)(=O)N2CCC3(CC2)OCCO3)CC1` was tested, and the AC50 was 22.4 µM (active). For `Cc1cc(NC(=O)CSc2nnc(-c3ccccc3)n2Cc2ccco2)no1`, the AC50 was 10 µM (active). With `COC(=O)[C@H]1C[C@@H]1[C@H](NC(C)=O)c1ccccc1` the “activity, negative = inhibition” value was -28.9%. In the case of `COCCn1c(=O)c(-c2cc(F)cc(F)c2)nc2cnc(Oc3cccc(Cl)c3)nc21`, the “activity, negative = inhibition” value is reported as -3.94%. With `NNC(=O)Cc1cccnc1` the activity, negative = inhibition was 7.22% [at 11.4 µM]. In the case of `O=C(Nc1cnn(Cc2ccc(Cl)cc2Cl)c1)c1cc(-c2cccs2)on1`, the AC50 is reported as 4.47 µM (active). `COc1cccc(C2=NOC(C(=O)NCc3ccccc3)C2)c1` (stereo not given) was tested, and the AC50 was 3.98 µM (active). In the case of `Cc1ccccc1C(=O)NN(C)c1nc2ccccc2nc1C(F)(F)F`, the AC50 is reported as 0.355 µM (active). With `Cc1ccc(C(=O)N/C(=C/C=C/c2ccccc2)C(=O)NCc2ccco2)cc1` the AC50 was 2.24 µM (active). In the case of `Cc1noc(C)c1-c1nccc(-n2ccnc2)n1`, the AC50 is reported as 3.98 µM (active). For `C[C@@H](C(=O)Nc1ccc2ccccc2c1)[C@@H]1C[C@@]1(C)[C@@H](NS(=O)(=O)c1ccc2ccccc2c1)c1ccccc1`, the “activity, negative = inhibition” value was 15.5%. `CC(=O)OC[C@@H]1O[C@H](C/C=N\O[C@@H](C)CN2CCCc3nc(C)c(C)cc32)C=C[C@@H]1OC(C)=O` gave an activity, negative = inhibition of 12.3% [at 11.4 µM]. With `CCc1c(C)sc(NC(=O)OC)c1C(N)=O` the “activity, negative = inhibition” value was 2.97%. In the case of `CCC(=O)Nc1c2c(nc3c1CCC3)CCCC2`, the “activity, negative = inhibition” value is reported as -14.8%. In the case of `C=CCSc1nc2ccccc2n1C(=O)/C=C/c1cc(OC)c(OC)c(OC)c1`, the AC50 is reported as 2.24 µM (active). With `CCOC(=O)N1CCN(c2c(-c3ccccc3)c3cc(Cl)ccc3[nH]c2=O)CC1` the AC50 was 3.16 µM (active). `COc1ccccc1-c1cc(Nc2ccn[nH]2)ncn1` was tested, and the AC50 was 6.31 µM (active). `COc1ccc(CNC(=O)c2csc(Cc3ccc(Cl)cc3)n2)cc1` was tested, and the AC50 was 2.51 µM (active). With `C[C@@H]1/C=C\CC(=O)OC[C@H](C)C(=O)N2CCC[C@@H]2C(=O)OC1` the activity, negative = inhibition was 72.6% [at 11.4 µM]. `Cc1cccc(C)c1NC(=O)CS(=O)CC(=O)Nc1ccc(F)cc1F` (stereo not given) was tested, and the “activity, negative = inhibition” value was -53.4%. In the case of `Cc1ccc(-c2csc(N/N=C/c3ccco3)n2)cc1`, the AC50 is reported as 7.94 µM (active). For `Cn1cccc1C(=O)N1CCC2(CC1)CN(c1ccccn1)C2`, the “activity, negative = inhibition” value was -9.16%. For `CCn1c(COc2ccc(C)cc2)nnc1SCc1ccc(C#N)cc1`, the AC50 was 15.8 µM (active). In the case of `Cc1cc(C(=O)Nc2ccc(N3CCOCC3)cc2)c2ccccc2n1`, the “activity, negative = inhibition” value is reported as -16.6%. With `O=C(c1cccc(F)c1)N1CCC2(CCCN(Cc3ccncc3)C2)CC1` the AC50 was 10 µM (active). For `O=C(Nc1c(C(=O)N2CCCCC2)cnn1-c1ccccc1)c1ccco1`, the “activity, negative = inhibition” value was -22.6%. For `CN(C)CC(O)COc1ccc(C(C)(C)c2ccc(OCC(O)CN(C)C)cc2)cc1` (stereo not given), the “activity, negative = inhibition” value was -6.76%. `COC(=O)N1CCC[C@@]2(CCN(c3ncccn3)C2)C1` was tested, and the “activity, negative = inhibition” value was 3.42%. In the case of `O=C1CC[C@H](NC(=O)c2ccccc2)C(=O)N1`, the activity, negative = inhibition is reported as 28.7% [at 11.4 µM]. With `O=C(Oc1ccc(C(=S)N2CCOCC2)cc1Br)c1cc(Cl)ccc1Cl` the “activity, negative = inhibition” value was -6.53%. With `O=C(NCc1cn(-c2ccccc2)nc1-c1ccccc1)c1cc([N+](=O)[O-])cc([N+](=O)[O-])c1` the AC50 was 1.78 µM (active). For `O=S(=O)(c1ccccc1)N1CCC[C@@]2(CCN(c3cccc(-c4ccccc4)c3)C2)C1`, the “activity, negative = inhibition” value was -36%. With `COc1cc(NC(=S)Nc2ccc(S(=O)(=O)N3CCOCC3)cc2)cc(OC)c1OC` the AC50 was 10 µM (active). For `Cc1ccc(OCCCN2C(=O)C(=O)c3cccc(C)c32)cc1`, the AC50 was 3.98 µM (active). In the case of `Cc1ccccc1OCC(=O)OC1CCN(C)CC1`, the “activity, negative = inhibition” value is reported as 12.3%. With `c1ccc(-c2ccc(N3CC4(CCNCC4)C3)cc2)cc1` the “activity, negative = inhibition” value was -17.5%. In the case of `Cc1ccc(S(=O)(=O)NC(=O)c2cccn2C)cc1`, the “activity, negative = inhibition” value is reported as 7.77%. In the case of `C[C@@](Cc1ccc(O)c(O)c1)(NN)C(=O)O`, the “activity, negative = inhibition” value is reported as -35.7%. With `CC(C)(C=O)Cc1cc(C(C)(C)C)c(O)c(C(C)(C)C)c1` the “activity, negative = inhibition” value was -36%. `CCN1CCc2nc(NC(=O)c3ccc4c(c3)OCCO4)sc2C1` was tested, and the AC50 was 15.8 µM (active). In the case of `CN(C)Cc1ccccc1-c1cncnc1NC1CC1`, the “activity, negative = inhibition” value is reported as -12.7%. For `CCN1CCc2nc(NC(=O)CC(c3ccccc3)c3ccccc3)sc2C1`, the AC50 was 8.91 µM (active). For `CO[C@H]1COC(=O)[C@H]2CCCN2C(=O)C/C=C\[C@@H](C)[C@H](OC)COC(=O)C/C=C\[C@@H]1C`, the “activity, negative = inhibition” value was 19.4% [at 11.4 µM]. In the case of `Nc1nc(SCc2ccccc2[N+](=O)[O-])c2[nH]cnc2n1`, the AC50 is reported as 1 µM (active). `COc1cc(CNCc2cccs2)ccc1OCC(=O)NC(C)(C)C` was tested, and the AC50 was 14.1 µM (active). With `CCOc1c(OC(C)=O)ccc(/C=C/c2ccc3cccc(OC(C)=O)c3n2)c1[N+](=O)[O-]` the AC50 was 10 µM (active). For `CCOCC(=O)Nc1cc(C(=O)Nc2ccccc2)ccc1Cl`, the AC50 was 10 µM (active). With `O=c1oc2ccccc2cc1-c1csc(NN=C2CCCCC2)n1` the AC50 was 1.58 µM (active). `CN(C)/C(CN1CCN(C=O)CC1)=C1\N=C(c2ccccc2)OC1=O` was tested, and the AC50 was “inactive”. In the case of `CC(C)Cn1c(=O)n(C)c(=O)c2[nH]cnc21`, the “activity, negative = inhibition” value is reported as 33%. For `c1ccc(CCSc2nccn2-c2ccccc2)cc1`, the AC50 was 1.26 µM (active). In the case of `O=C(COc1ccccc1-c1ccccc1)N/N=C/c1cccc2ccccc12`, the AC50 is reported as 2.24 µM (active). In the case of `O=C(Nc1cccc2cccnc12)[C@@H]1[C@@H](C(=O)O)[C@H]2CC[C@@H]1O2`, the “activity, negative = inhibition” value is reported as 29.3% [at 11.4 µM]. With `Nc1ccccc1S[C@@H](C[N+](=O)[O-])c1ccc2c(c1)OCO2` the AC50 was 1.58 µM (active). `CCS(=O)(=O)N1CCCC(C(=O)NCCCOC(C)C)C1` (stereo not given) was tested, and the “activity, negative = inhibition” value was -29.1%. For `Nc1cc(-c2ccncc2)c[nH]c1=O`, the AC50 was 5.01 µM (active). With `Cc1nc2cncnc2n(C2CC2)c1=O` the AC50 was 3.98 µM (active). With `O=C(O)CONC(=O)c1cc(OCC(F)(F)F)ccc1OCC(F)(F)F` the “activity, negative = inhibition” value was 14.7%.
% is set by controls: 0 for no effect and ±100 for the full control effect.
